In the library only some 1.8% were active in any assay of this set; here they are far more common.
LGR2 antag = blocks bursicon-induced cAMP signaling via Drosophila LGR2; HEK293 LGR2, CRE-luciferase, bursicon-stimulated, 4 h; inhibition, % at 9.99 µM; 0.35% of 380,000 active;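 active means drop in luminescence signal, shown as inhibition above about 50% in the replicate tests, limit read from the data, passing the limit was not always enough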;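 further: agonist challenge used bursicon conditioned medium at about half maximal strength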
EWS-Fli inh = inhibitors of EWS/Fli oncoprotein transcriptional activity | A673 NR0B1-luciferase reporter, viability-normalised | 0.67% of 350,000 active | inhibition, % at 12.6 µM;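 active means mean inhibition of at least 50% after viability correction, with every replicate also passing that limit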;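 further: firefly luciferase signal divided by Alamar Blue viability fluorescence both relative to DMSO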
CFTR F508del cor = CFTR F508del correction in bronchial cells. CFBE cells, YFP halide quenching; stimulated with forskolin plus potentiator P3; % fluorescence drop versus neutral controls. 0.36% of 350,000 active. AID 720511. activity (quench increase), % at 7.58 µM;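 active means mean added fluorescence quench of at least 8% versus neutral control, with both replicates also reaching 8%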;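 further: cells transiently co-express mutant CFTR-F508del with the halide-sensitive YFP; corrector assay measuring rescue of mutant channel to the surface after 24 h compound exposure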
PAX8 reporter = lowers PAX8-driven luciferase in RMG-I cells; 1.2% of 360,000 active; RMG-I TPO-luciferase reporter, SteadyGlo, 24 h; AID 652154; inhibition, % at 12.6 µM;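 active means mean replicate inhibition at least 60% with every replicate also reaching 60%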;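 further: luciferase light reporting Pax8 driven TPO promoter activity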
Hits are given with their value; ! = a repeat was not active.

How did Cc1cc(O)c(Sc2ncn[nH]2)cc1NS(=O)(=O)c1ccc(Cl)cc1 do in these assays?
LGR2 antag: inactive; EWS-Fli inh: inactive; CFTR F508del cor: inactive; PAX8 reporter: inactive

What do the screens show for `C[C@@H]1CCCCO[C@@H](CN(C)S(=O)(=O)c2ccccc2)[C@H](C)CN([C@@H](C)CO)C(=O)c2cc(NC(=O)Nc3ccc(C(F)(F)F)cc3)ccc2O1`?
LGR2 antag: inactive; EWS-Fli inh: inactive; CFTR F508del cor: inactive; PAX8 reporter: 75

How did CC1(C(=O)NCc2ccc(F)c(F)c2)Cc2c(-c3cccc(C(N)=O)c3)ccnc2O1 (configuration not stated) do in these assays?
LGR2 antag: inactive; EWS-Fli inh: inactive; CFTR F508del cor: inactive; PAX8 reporter: inactive

Results for O=C(CSc1ccc(-c2ccco2)nn1)NCc1ccccc1 ?
LGR2 antag: inactive; EWS-Fli inh: inactive; CFTR F508del cor: inactive; PAX8 reporter: 63.3

Results for C[C@H]1CN([C@@H](C)CO)C(=O)Cc2cc(NC(=O)Nc3ccc4c(c3)OCO4)ccc2O[C@H]1CN(C)S(=O)(=O)c1ccccc1 ?
LGR2 antag: inactive; EWS-Fli inh: 55; CFTR F508del cor: inactive

Results for CCOc1ccc(C(=O)NCC(=O)OCc2c(C)noc2C)cc1OCC ?
LGR2 antag: inactive; EWS-Fli inh: inactive; CFTR F508del cor: inactive; PAX8 reporter: inactive

Results for CC(C)=CCNc1ncnc2c1c(C#N)cn2C1OC(CO)C(O)C1O (configuration not stated) ?
LGR2 antag: inactive; EWS-Fli inh: inactive; CFTR F508del cor: inactive; PAX8 reporter: 87.2

What do the screens show for `O=C(CNc1cccc(S(=O)(=O)N2CCCC2)c1)Nc1ccc(F)cc1F`?
LGR2 antag: inactive; EWS-Fli inh: inactive; CFTR F508del cor: inactive; PAX8 reporter: inactive

Results for CC(=O)c1ccc(OCC(=O)Nc2nnc(C3CC3)s2)cc1 ?
LGR2 antag: inactive; EWS-Fli inh: inactive; CFTR F508del cor: inactive; PAX8 reporter: inactive

How did CCc1nc(N2[C@@H](C#N)[C@H](c3ccccc3-c3ccccc3F)[C@@H]2CO)sc1C do in these assays?
LGR2 antag: inactive; EWS-Fli inh: 58; CFTR F508del cor: inactive; PAX8 reporter: inactive

Results for Cc1ccccc1-c1ccc(C2[C@H]3CNC[C@@H]2N3S(=O)(=O)c2ccccc2)cc1 (some centres not stated) ?
LGR2 antag: inactive; EWS-Fli inh: inactive; CFTR F508del cor: inactive; PAX8 reporter: inactive

How did C[C@@H]1CCCCO[C@H](CN(C)Cc2ccncc2)[C@H](C)CN([C@H](C)CO)C(=O)c2cc(NC(=O)Nc3ccc(C(F)(F)F)cc3)ccc2O1 do in these assays?
LGR2 antag: inactive; EWS-Fli inh: inactive; CFTR F508del cor: inactive; PAX8 reporter: 95

Results for CCN1C(=O)C(CC(=O)Nc2ccc(F)cc2)N(Cc2ccc3c(c2)OCO3)C1=S (configuration not stated) ?
EWS-Fli inh: inactive; CFTR F508del cor: inactive; PAX8 reporter: inactive

What do the screens show for `COc1cccc(-c2ccccc2[C@@H]2[C@H](C#N)N(C(=O)Cc3ccccc3)[C@H]2CO)c1`?
LGR2 antag: inactive; EWS-Fli inh: inactive; CFTR F508del cor: inactive

What do the screens show for `CCOC(=O)CSc1nc(COc2ccccc2)nc2ccccc12`?
EWS-Fli inh: inactive; CFTR F508del cor: inactive; PAX8 reporter: inactive

Results for O=C(N/N=C/c1cc(Cl)ccc1O)C(=O)Nc1ccccc1OC(F)(F)C(F)F ?
LGR2 antag: inactive; EWS-Fli inh: inactive; PAX8 reporter: 70

Results for COc1ccccc1-c1noc(-c2ccncc2)n1 ?
LGR2 antag: inactive

What do the screens show for `Cc1ccc(/C=N/Nc2ccc(C(=O)O)cc2)s1`?
LGR2 antag: 90; EWS-Fli inh: 67; CFTR F508del cor: inactive; PAX8 reporter: 75

What do the screens show for `COc1ccc(NC2CCCN(C(=O)CCc3ccccc3F)C2)cc1` (configuration not stated)?
LGR2 antag: inactive; EWS-Fli inh: inactive; CFTR F508del cor: inactive; PAX8 reporter: inactive

Results for CN1c2ccc(C#Cc3cccnc3)cc2[C@H]2[C@H](CCN2C(=O)C2CC2)[C@@H]1CO ?
LGR2 antag: inactive; EWS-Fli inh: inactive; CFTR F508del cor: inactive; PAX8 reporter: inactive

How did N/C(=N\OC(=O)c1ccccc1Cl)c1ccccc1 do in these assays?
LGR2 antag: 60

Results for COCCOC(=O)N1C(=O)[C@@]2(c3cc(C#CCC(C(=O)OC)C(=O)OC)ccc31)[C@H](C(N)=O)[C@H]1C(=O)O[C@H](c3ccccc3)[C@H](c3ccccc3)N1[C@@H]2c1ccc(OCCO)cc1 ?
EWS-Fli inh: inactive; CFTR F508del cor: inactive

Results for O=C(Nc1ccccc1)N1CCCCN2[C@@H](CO)[C@@H](c3ccc(C#Cc4ccccc4)cc3)[C@@H]2C1 ?
LGR2 antag: inactive; EWS-Fli inh: inactive; CFTR F508del cor: inactive; PAX8 reporter: 107.3

How did O=S(=O)(Nc1cc(Sc2ncn[nH]2)c(O)c2ccccc12)c1ccccc1 do in these assays?
LGR2 antag: 97.0; EWS-Fli inh: inactive; CFTR F508del cor: inactive; PAX8 reporter: 110.6

What do the screens show for `O=C1C=CC2C3C(=O)N(c4ccccc4)C(=O)C3C1N2Cc1ccccc1` (configuration not stated)?
EWS-Fli inh: 59.8; CFTR F508del cor: inactive; PAX8 reporter: inactive

How did Cc1ccc(S(=O)(=O)N2C[C@H]3n4c(=O)ccc(=O)n4C[C@H](OC(=O)NCC4CCCCC4)[C@@]3(O)C2)cc1 do in these assays?
LGR2 antag: inactive; EWS-Fli inh: inactive; CFTR F508del cor: inactive; PAX8 reporter: 73

Results for C[C@H]1CN([C@@H](C)CO)C(=O)c2cccc(NC(=O)Nc3ccccc3)c2O[C@@H]1CN(C)Cc1ccc(-c2ccccc2)cc1 ?
LGR2 antag: inactive; EWS-Fli inh: inactive; CFTR F508del cor: inactive; PAX8 reporter: inactive

Results for O=C(C[C@H]1CC[C@H]2[C@@H](COC[C@@H](O)CN2Cc2cc(F)cc(F)c2)O1)NC1CCC1 ?
LGR2 antag: inactive; EWS-Fli inh: inactive; CFTR F508del cor: inactive; PAX8 reporter: inactive

How did CCOC(=O)c1ccc(N=c2sc(C(=O)OC)cc(=O)n2Cc2ccco2)cc1 do in these assays?
LGR2 antag: 70; EWS-Fli inh: inactive; CFTR F508del cor: inactive; PAX8 reporter: inactive

How did COc1ccc(C(=O)c2ccc(Cl)c([N+](=O)[O-])c2)cc1 do in these assays?
LGR2 antag: inactive; EWS-Fli inh: inactive; CFTR F508del cor: inactive; PAX8 reporter: 108

What do the screens show for `Oc1ccc(C[C@@H](CN2CCCC2CN2C(=S)NC[C@@H]2Cc2ccccc2)N2C[C@H](Cc3ccccc3)N(CC3CCCCCC3)C2=S)cc1` (some centres not stated)?
LGR2 antag: inactive; EWS-Fli inh: inactive; CFTR F508del cor: inactive; PAX8 reporter: inactive

Results for Cn1c2ccccc2c(=O)c2ccc(C#CC3(O)CCCCC3)cc21 ?
LGR2 antag: 100.2; EWS-Fli inh: 57.4; CFTR F508del cor: inactive; PAX8 reporter: inactive

Results for CC(CNCC1CCCO1)COc1ccccc1 (configuration not stated) ?
PAX8 reporter: inactive

How did COc1cccc(-c2cnc3c(NC=O)cc(-c4cc(OC)c(OC)c(OC)c4)cn23)c1 do in these assays?
LGR2 antag: inactive; EWS-Fli inh: inactive; CFTR F508del cor: inactive; PAX8 reporter: inactive

Results for C#CCN(C[C@H]1[C@H](OC(=O)Nc2c(C)noc2C)[C@H](OC(=O)Nc2c(C)noc2C)C[C@@H](C(=O)OC)[C@H]1C(=O)OC)S(=O)(=O)c1ccc(C)cc1 ?
LGR2 antag: inactive; EWS-Fli inh: inactive; CFTR F508del cor: inactive; PAX8 reporter: 96.8
